Sampled rows, rich in hits. Any-hit rate of the full collection: about 3.3%.
AmpC inh no detg: qHTS Inhibitors of AmpC Beta-Lactamase (assay without detergent); AmpC nitrocefin hydrolysis, absorbance 480 nm, 0.0001% Triton; Potency, µM (top dose mostly 57.1 µM), for inactives: at the top dose activity change, negative = inhibition, hits mostly inhibitors; actives 0.52% (n = 330,000); AID 485341, 2010;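 note: plate controls were no compound for no effect and no enzyme for full effect; nearly all actives have a fitted effect of over 20% in size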
Target sequence (P00811 whole entry, looked up): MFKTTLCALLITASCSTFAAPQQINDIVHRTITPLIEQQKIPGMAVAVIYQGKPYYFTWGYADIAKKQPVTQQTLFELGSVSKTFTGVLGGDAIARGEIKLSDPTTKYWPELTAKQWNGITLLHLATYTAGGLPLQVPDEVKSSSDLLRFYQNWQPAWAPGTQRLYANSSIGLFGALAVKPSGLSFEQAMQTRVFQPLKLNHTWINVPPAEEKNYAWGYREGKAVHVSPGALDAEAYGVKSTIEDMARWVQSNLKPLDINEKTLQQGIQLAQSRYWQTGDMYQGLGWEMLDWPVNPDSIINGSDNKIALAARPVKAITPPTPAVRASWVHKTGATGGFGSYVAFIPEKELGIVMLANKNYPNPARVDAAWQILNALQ
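20 mM phosphate pH 7.0 + 0.01% (detergent screen) or 0.0001% Triton X-100; 5.3 nM AmpC reagent; cpd preinc 15 min RT; nitrocefin (800 uM stock) to start; A480 q20 s × 4 min; Activity was normalised to no-enzyme and no-compound control wells.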
AmpC detergent: qHTS Inhibitors of AmpC Beta-Lactamase (assay with detergent) | Potency, µM (series often up to 114 µM), for the others: at the highest dose activity change, negative = inhibition, most hits filed as inhibitors | AmpC hydrolysis of nitrocefin, absorbance 480 nm, 0.01% Triton | actives 0.041% (n = 370,000) | AID 485294, 2010;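 note: 0% = no-compound wells and -100% = no-enzyme wells; nearly all actives have a fitted effect of over 25% in size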
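20 mM phosphate pH 7.0 + 0.01% (detergent screen) or 0.0001% Triton X-100; 5.3 nM AmpC reagent; cpd preinc 15 min RT; nitrocefin (800 uM stock) to start; A480 q20 s × 4 min; Activity was normalised to no-enzyme and no-compound control wells.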
Sm TGR inh: qHTS Assay for the Inhibitors of Schistosoma Mansoni Peroxiredoxins. Schistosoma mansoni thioredoxin glutathione reductase (TGR), Q962Y6. purified TGR, DTNB reduction, TNB absorbance 405 nm. Potency, µM (doses to about 114 µM), without a hit: top-dose activity change, negative = inhibition, most hits filed as inhibitors. actives 3% (n = 360,000). AID 485364, 2010; note: nearly all actives have a fitted effect of over 60% in size
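TGR 20 nM + NADPH 100 uM (dispensed conc.), cpd preinc 15 min RT; start with NADPH (500 uM addition) then DTNB (15 mM addition). Kinetic TNB absorbance, 405 nm filter. Four-parameter Hill fit across titration.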
Active calls of the source: *; ? = inconclusive; nt = not tested or not shown; [ ] = remark or other dose. Calls come from the whole dose curve; as a rule, active = well fitted curve in the direction sought with a large enough effect; inconclusive = small, poorly fitted or top-dose-only effect, or another doubt; inactive = no such curve, though single readings can be large; an effect the other way counts as inactive or inconclusive. Unless noted, % is set by controls: 0 for no effect and ±100 for the full control effect; potency is the fitted concentration of half-maximal effect.

SMILES	AmpC inh no detg	AmpC detergent	Sm TGR inh
O=C(CSc1nc2nn(-c3ccccc3)c(=O)c-2c2n1CCCCC2)Nc1ccc(F)cc1F	-11%	-2%	-13%
O=C(N/N=C/c1c(Cl)cccc1Cl)c1cccc(F)c1	-19%	1%	35µM*
CCOC(=O)C1CCN(C(c2cccc(OC)c2)c2sc3nc(C)nn3c2O)CC1 (stereo not given)	10µM*	?	2%
NNC(=O)/C(=C\c1cccs1)NC(=O)c1ccccc1	-32%	?	6%
COCCCN(C(=S)NC(=O)C(C)(C)C)c1c(N)n(Cc2ccccc2)c(=O)[nH]c1=O	-15%	10%	1%
O=C1CC(N2CCN(Cc3ccc4c(c3)OCO4)CC2)C(=O)N1c1cccc2ccccc12 (stereo not given)	90%	-8%	-20%[57.1 µM]
Cc1csc2ncc(C(=O)NCc3ccco3)c(=O)n12	-21%	-12%	45µM*
CCOC(=O)c1ccc(-n2c(CCC(=O)O)ccc2-c2ccc(Br)cc2)cc1	nt	11%	20µM*
O=C(NC1CC1)C1CCN(C2CCN(C(=O)CC3=CCCCC3)CC2)CC1	38%	9%	5%
CCN(Cc1nc(-c2ccc(OC)cc2)oc1C)S(=O)(=O)c1ccc(Cl)cc1	nt	-13%	-6%
Cc1cccc(N2C(=O)NC(=O)/C(=C/c3ccc([N+](=O)[O-])o3)C2=O)c1	-28%	3%	8.9µM*
Cc1ccc(Oc2c(C(N)=O)cc([N+](=O)[O-])cc2[N+](=O)[O-])cc1	-23%	5%	11µM*
Cc1c(Cl)cccc1NC(=O)CC(c1ccc(F)cc1)N1Cc2ccccc2C1=O (stereo not given)	nt	2%	0%
C(=C\n1nnc2ccccc21)/c1ccc[nH]1	-42%	?	25µM*
N/C(=N\OC(=O)Cc1ccc(-c2ccccc2)cc1)c1ccncc1	39%	-5%	-8%
CCOC(=O)C1=C(Cc2ccc(F)cc2)C(=O)c2ccccc2C1=O	-39%	-12%	?
COc1ccc(C(=O)NC(=S)Nc2ccc(CN3CCOCC3)cc2)cc1OC	93%	4%	20µM*
Cc1ccc(/C=C2\C(=O)NC(=O)N(Cc3ccccc3Cl)C2=O)o1	-47%	0%	?
CCCCC1=CC2=C(c3ccco3)C(=O)C(C)(OC(=O)c3ccc(OC)cc3)C(=O)C2=CN1CCN1CCOCC1 (stereo not given)	112%	-1%	45µM*
CCC(=O)NC(C)C(c1cccs1)N1CCN(Cc2ccccc2)CC1 (stereo not given)	45µM*	?	1%
COc1ccc(N2C(=O)CC(Nc3cccc([N+](=O)[O-])c3)C2=O)cc1 (stereo not given)	-25%	2%	?
COc1ccccc1CNC(=O)C(=O)NCC1OCCN1S(=O)(=O)c1ccc(Br)cc1 (stereo not given)	0%	1%	-2%
CC(=O)c1cc(-c2ccccc2)n(CCC(=O)Nc2ccc(C(C)C)cc2)c1C	nt	4%	5%
Cn1cc(S(=O)(=O)Nc2ccc(F)c(Cl)c2)c(=O)n(C)c1=O	-7%	?	-12%
Cc1ccc(C(=O)Nc2nc(C)c(C(=O)N(C)C)s2)o1	-20%	?	-1%
SMILES	AmpC inh no detg	AmpC detergent	Sm TGR inh
CCOc1ccc(-n2cc(-c3ccccc3)c3c(NCc4ccc(F)cc4)ncnc32)cc1	nt	2%	79µM*
CC(C)(C)C1CCc2nc(NC(=O)COc3ccc(F)cc3)sc2C1 (stereo not given)	nt	5%	7%
Cc1nc(CN(C)Cc2nc(Cc3ccccc3Cl)no2)cs1	7%	-2%	-3%[57.1 µM]
O=C(COC(=O)CCC(=O)c1ccc(Cl)cc1)NCc1ccco1	12%	?	18µM*
COc1ccc(S(=O)(=O)Cc2ccc(C(=O)NCC(OC)OC)o2)cc1	-8%	3%	-17%
S=c1sc2ccccc2n1CCc1ccncc1	-11%	1%	-14%
O=C(CSc1nncn1-c1ccccc1F)NC1CC1	-4%	nt	nt
COc1ccc(CN(C)C(=O)c2cccc(NS(=O)(=O)c3ccccc3)c2)cc1F	-18%	?	0%
C=CCNC(=S)N1CCC(C(=O)c2ccc(Cl)cc2)CC1	4%	?	28%
CCCCOc1ccccc1C1NC(=O)NC(C)=C1C(=O)OCCOCC (stereo not given)	84%	-8%	1%
Cc1ccc(CNC(=O)c2c(-c3ccccc3Cl)noc2C)cc1	0%	2%	-27%
COc1ccc(N2C(=O)CC(SCC(=O)O)C2=O)cc1 (stereo not given)	-8%	-8%	-8%
CCOC(=O)N1C(=O)[C@](c2ccc(Cl)cc2)(C(C)C)N1C(=O)OCC	54%	-3%	18µM*
CCOc1ccccc1NC(=O)C1=C(C)Nc2ncnn2C1c1ccc(C)o1 (stereo not given)	nt	0%	4%
CC(=O)N1CCc2cc(S(=O)(=O)CCC(=O)NCc3ccc(C)o3)ccc21	-11%	-5%	11µM*
COc1cccc(NC(=O)C2CC(=O)N(Cc3ccco3)C2)c1 (stereo not given)	-12%	5%	-12%
CCN(CC)CCCNC(=O)c1cn(CC(C)C)c(=O)c2c1c1ccccc1n2C	-2%	2%	?
Cc1ccc(S(=O)(=O)N2CCC(C(=O)Nc3ccccc3N3CCCC3)CC2)c(C)c1	-1%	?	?
COc1ccc(N/C=C2\CCc3ccccc3C2=O)cc1	-37%	-2%	40µM*
C=CCOc1ccc(/C=C2\SC(=S)N(N3CCOCC3)C2=O)cc1	-1%	8%	-3%
CC(=O)OCC1=C(C(=O)O)N2C(=O)C(NC(=O)c3ccc(COc4cccc(Cl)c4Cl)o3)C2SC1 (stereo not given)	-19%	-12%	20µM*
C[C@H](CO)N1C[C@H](C)[C@@H](CN(C)S(=O)(=O)c2cn(C)cn2)Oc2ccc(NC(=O)C3CCCCC3)cc2C1=O	56%	nt	nt
COc1cccc(NC(=O)c2sc3nc(C)c(C(=O)Nc4ccc(C)cc4C)c(-c4ccccc4Cl)c3c2N)c1	nt	?	2%
Cc1ccc(C)c(S(=O)(=O)N2CCN(C(=O)c3cccn3C)CC2)c1	41%	0%	-1%
CCn1nc(C)cc1C(=O)N1CCCC(N2CCN(c3cccc(Cl)c3)CC2)C1 (stereo not given)	217%	5%	2%
SMILES	AmpC inh no detg	AmpC detergent	Sm TGR inh
COc1ccc(N2C(=O)CC(N3CCCC4CCCCC43)C2=O)cc1 (stereo not given)	-11%	-3%	11µM*
COC(=O)CCCC1=CC2=C(c3ccccc3)C(=O)C(C)(OC(=O)C3CCCC3)C(=O)C2=CN1Cc1ccc(OC)cc1 (stereo not given)	86%	1%	22µM*
CCOC(=O)c1cc2c(=O)n3ccccc3nc2n(Cc2ccco2)c1=NC(=O)c1cccnc1	19%	3%	22µM*
C=C1C(=O)O[C@@H]2C[C@@H](C)[C@@H]3C4OC4C(=O)[C@@]3(C)[C@@H](O)[C@H]12 (stereo not given in full)	44%	-2%	40µM*
Cc1ccnc(NS(=O)(=O)c2ccc(NC(=O)c3cc(-c4ccc(Br)cc4)nc4ccccc34)cc2)n1	-18%	-7%	-1%
O=S(=O)(c1ccccc1)c1ccc(C(F)(F)F)cn1	-13%	4%	14µM*
CCn1c(CO)nc2c1c(=O)[nH]c(=O)n2Cc1ccccc1	1%	0%	-15%
O=C(CC1C(=O)NCCN1Cc1ccccc1F)NC1CCCCCC1 (stereo not given)	24%	-3%	?
O=[N+]([O-])c1ccccc1CSc1nc2ccccc2o1	-34%	-14%	1%
O=C(NCc1ccccc1Cl)C(=O)NCC(c1cccs1)S(=O)(=O)c1ccccc1 (stereo not given)	nt	-1%	-13%
COC(=O)C(CC(=O)c1ccc(C)cc1)n1nc(C)cc1C (stereo not given)	45%	5%	13µM*
Cc1ccc(CS(=O)(=O)Cc2ccc(C(=O)NCc3ccccn3)o2)cc1	1%	-1%	40µM*
CN(C)c1nc(N)nc(/C(C#N)=C/C2CC3C=CC2C3)n1 (stereo not given)	10%	6%	40µM*
Cc1ccnc(SCC(=O)NC2CC2)n1	-6%	-1%	-23%
Cc1cc(C(=O)OCC(=O)NC2CCCC2)c2ccccc2n1	-22%	-8%	-9%
CCc1ccc(NC(=O)Cn2ncc3c4ccccc4n(C)c3c2=O)cc1	-28%	7%	13%

From PubChem BioAssay
